These results are taken from PubChem BioAssay.

The term viability denotes a read-out of living cells in per cent, often relative to untreated cells.

The source made the active and inactive calls.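 The calls were made as follows: active = normalized viability below 100% at a tested concentration; inactive = the rest.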

A short description of one experiment: ovarian cancer cell viability with rucaparib, profiling panel, oncology-focused library, rucaparib conditional (AID 1508598). The note with it: patient-derived ovarian cancer cells, CellTiter-Glo viability, 144 h; at 1.25 µM; OCI-P5x cells; without rucaparib; active compounds read low. (In general: Cellular ATP, detected with luciferase, serves as a proxy for viable cell number.)
For `CC1(C)CNc2cc(NC(=O)c3cccnc3NCc3ccncc3)ccc21`, the viability was 98.9% (active).
Regarding `O=C(Nc1ccccc1-c1cn2c(CN3CCNCC3)csc2n1)c1cnc2ccccc2n1`, the viability was 89.6% (active).
As for `Cc1cnc(NC(=O)Nc2cc(Br)c(C)cc2OC[C@@H]2CNCCO2)cn1`, the viability was 85.9% (active).
Take `N#Cc1c(NC(=O)c2cccc3ccccc23)sc2c1CCCC2`: the viability is 34.2% (active).
Consider `COc1ccc(-c2ccc3c(N4CCOC[C@@H]4C)nc(N4CCOC[C@@H]4C)nc3n2)cc1CO`, for which the viability is 22.6% (active).
The same measure, in the same setting: the figure for `Nc1nc(Nc2ccc(S(N)(=O)=O)cc2)nn1C(=O)c1c(F)cccc1F` is 69.8% (active); for `Cc1ccc(F)c(NC(=O)Nc2ccc(-c3cccc4[nH]nc(N)c34)cc2)c1` it is 87.8% (active); for `COc1ccc(-c2ccc3c(N4CCOCC4)nc(N4C[C@@H](C)O[C@@H](C)C4)nc3n2)cc1CO` it is 91.3% (active).
`N#CCNC(=O)c1ccc(-c2ccnc(Nc3ccc(N4CCOCC4)cc3)n2)cc1`: the viability is 84.9% (active).
Still for that read-out and setting: to `COC(=O)c1ccc2c(C(=Nc3ccc(N(C)C(=O)CN4CCN(C)CC4)cc3)c3ccccc3)c(O)[nH]c2c1` belongs 73.9% (active); to `COc1cc2nccc(Oc3ccc(NC(=O)Nc4cc(C)on4)c(Cl)c3)c2cc1OC`, 86.1% (active).

Still in this experiment, the particulars now being: patient-derived ovarian cancer cells, CellTiter-Glo viability, 144 h; at 5 µM; OCI-C5x cells; with rucaparib 10 µM; active compounds read low; 100% = cells with rucaparib alone.
As to `CC1(C)CNc2cc(NC(=O)c3cccnc3NCc3ccncc3)ccc21`, the viability is 137% (inactive).
In the case of `O=C(Nc1ccccc1-c1cn2c(CN3CCNCC3)csc2n1)c1cnc2ccccc2n1`, the viability is 1.3% (active).
Still for that read-out and setting: to `Cc1cnc(NC(=O)Nc2cc(Br)c(C)cc2OC[C@@H]2CNCCO2)cn1` belongs 3.26% (active); to `N#Cc1c(NC(=O)c2cccc3ccccc23)sc2c1CCCC2`, 49.6% (active); to `COc1ccc(-c2ccc3c(N4CCOC[C@@H]4C)nc(N4CCOC[C@@H]4C)nc3n2)cc1CO`, 48% (active).
Take `Nc1nc(Nc2ccc(S(N)(=O)=O)cc2)nn1C(=O)c1c(F)cccc1F`: the viability was 13.2% (active).
Regarding `Cc1ccc(F)c(NC(=O)Nc2ccc(-c3cccc4[nH]nc(N)c34)cc2)c1`, the viability is 83.6% (active).
In the case of `COc1ccc(-c2ccc3c(N4CCOCC4)nc(N4C[C@@H](C)O[C@@H](C)C4)nc3n2)cc1CO`, the viability was 133% (inactive).
Turning to `N#CCNC(=O)c1ccc(-c2ccnc(Nc3ccc(N4CCOCC4)cc3)n2)cc1`, the viability is 78.5% (active).
`COC(=O)c1ccc2c(C(=Nc3ccc(N(C)C(=O)CN4CCN(C)CC4)cc3)c3ccccc3)c(O)[nH]c2c1`: the viability was 124% (inactive).
With `COc1cc2nccc(Oc3ccc(NC(=O)Nc4cc(C)on4)c(Cl)c3)c2cc1OC`, the viability was 150% (inactive).

The experiment is the same for the next values; noted with them: patient-derived ovarian cancer cells, CellTiter-Glo viability, 144 h; at 5 µM; OCI-C5x cells; without rucaparib; active compounds read low.
On to `CC1(C)CNc2cc(NC(=O)c3cccnc3NCc3ccncc3)ccc21`, for which the viability is 148% (inactive).
Consider `O=C(Nc1ccccc1-c1cn2c(CN3CCNCC3)csc2n1)c1cnc2ccccc2n1`, for which the viability is 1.45% (active).
As for `Cc1cnc(NC(=O)Nc2cc(Br)c(C)cc2OC[C@@H]2CNCCO2)cn1`, the viability was 46.4% (active).
With `N#Cc1c(NC(=O)c2cccc3ccccc23)sc2c1CCCC2`, the viability was 64.5% (active).
The same measure, in the same setting: to `COc1ccc(-c2ccc3c(N4CCOC[C@@H]4C)nc(N4CCOC[C@@H]4C)nc3n2)cc1CO` belongs 47.3% (active).
Still for that read-out and setting: to `Nc1nc(Nc2ccc(S(N)(=O)=O)cc2)nn1C(=O)c1c(F)cccc1F` belongs 11.5% (active).
On to `Cc1ccc(F)c(NC(=O)Nc2ccc(-c3cccc4[nH]nc(N)c34)cc2)c1`, for which the viability is 145% (inactive).
Regarding `COc1ccc(-c2ccc3c(N4CCOCC4)nc(N4C[C@@H](C)O[C@@H](C)C4)nc3n2)cc1CO`, the viability was 106% (inactive).
With `N#CCNC(=O)c1ccc(-c2ccnc(Nc3ccc(N4CCOCC4)cc3)n2)cc1`, the viability was 109% (inactive).
Turning to `COC(=O)c1ccc2c(C(=Nc3ccc(N(C)C(=O)CN4CCN(C)CC4)cc3)c3ccccc3)c(O)[nH]c2c1`, the viability was 118% (inactive).
Regarding `COc1cc2nccc(Oc3ccc(NC(=O)Nc4cc(C)on4)c(Cl)c3)c2cc1OC`, the viability was 104% (inactive).

Staying with this experiment, now noted: patient-derived ovarian cancer cells, CellTiter-Glo viability, 144 h; at 5 µM; OCI-P5x cells; with rucaparib 20 µM; active compounds read low; 100% = cells with rucaparib alone.
On to `CC1(C)CNc2cc(NC(=O)c3cccnc3NCc3ccncc3)ccc21`, for which the viability was 131% (inactive).
On to `O=C(Nc1ccccc1-c1cn2c(CN3CCNCC3)csc2n1)c1cnc2ccccc2n1`, for which the viability was 0.727% (active).
On the same count and under the same terms, to `Cc1cnc(NC(=O)Nc2cc(Br)c(C)cc2OC[C@@H]2CNCCO2)cn1` belongs 0.466% (active).
Still for that read-out and setting: to `N#Cc1c(NC(=O)c2cccc3ccccc23)sc2c1CCCC2` belongs 58.3% (active).
Turning to `COc1ccc(-c2ccc3c(N4CCOC[C@@H]4C)nc(N4CCOC[C@@H]4C)nc3n2)cc1CO`, the viability was 26.9% (active).
Regarding `Nc1nc(Nc2ccc(S(N)(=O)=O)cc2)nn1C(=O)c1c(F)cccc1F`, the viability is 19.1% (active).
On the same count and under the same terms, the figure for `Cc1ccc(F)c(NC(=O)Nc2ccc(-c3cccc4[nH]nc(N)c34)cc2)c1` is 14.3% (active).
For `COc1ccc(-c2ccc3c(N4CCOCC4)nc(N4C[C@@H](C)O[C@@H](C)C4)nc3n2)cc1CO`, the viability is 48% (active).
Consider `N#CCNC(=O)c1ccc(-c2ccnc(Nc3ccc(N4CCOCC4)cc3)n2)cc1`, for which the viability is 46.8% (active).
Take `COC(=O)c1ccc2c(C(=Nc3ccc(N(C)C(=O)CN4CCN(C)CC4)cc3)c3ccccc3)c(O)[nH]c2c1`: the viability was 51.6% (active).
In the case of `COc1cc2nccc(Oc3ccc(NC(=O)Nc4cc(C)on4)c(Cl)c3)c2cc1OC`, the viability is 70.8% (active).
